The values that follow come from PubChem BioAssay.

The test system of test [1] is Human papillomavirus type 1a protein E7 (residues 44-93). Description: HPV1a E7 fragment binders on microarrays, primary screen, biochemical, small-molecule microarray, residues 44-93, 635 nm fluorescence (AID 1108).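 Also: E7 fragment applied at 1 µg/mL in TBST for 1 h at 4 C; score combines spot fluorescence with its signal to noise ratio.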 Conditions: small-molecule microarray binding, fluorescence 635 nm; higher = more signal.
Test [2] in a line: modulators of HCV replicon luciferase signal, primary screen, HCV replication inhibitor project, Huh7 cells, luciferase reporter (AID 1109).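 Also: huh7 hepatoma cells harbouring a luciferase neomycin HCV replicon reporter; luciferase luminescence as measure of HCV replicon replication; test concentration not given here.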 Conditions: 48 h, higher = more signal.
For test [3], the target named is Left-right determination factor 2 (Homo sapiens) (UniProt O00292). Description: LEFTY2 binders on small-molecule microarrays, primary screen, biochemical, small-molecule microarray, 635 nm fluorescence scan (AID 1110). Conditions: LEFTY2 binding, higher = more signal.
Test [4] concerns the target Calmodulin-1 (Homo sapiens) (UniProt P0DP23). Description: CALM1 binders on microarrays, EGTA buffer, profiling panel, biochemical, small-molecule microarray, Cy5-labelled CALM1 (AID 1111).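 Also: labelled calmodulin applied in Tris saline Tween buffer holding calcium plus EGTA and DTT.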 The settings on record: Cy5-CALM1 binding fluorescence, higher = more signal.
For test [5] the target is unchanged. Description: calcium-bound CALM1 binders on microarrays, profiling panel, artefact control for SMM control-protein annotation, biochemical, small-molecule microarray, Cy5-labelled CALM1, plus calcium (AID 1112).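 Also: score merges spot fluorescence with signal to noise from triplicate slides.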 The settings on record: Cy5-CALM1 binding fluorescence, higher = more signal.
The nature of test [6]: small-molecule microarray binders of probe aWnt5a, primary screen, biochemical, biotinylated probe, 635/667 nm fluorescence (AID 1113).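 Also: score merges 667 nm fluorescence intensity with signal-to-noise per printed feature.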 The settings on record: higher = more signal.
Test [7] in a line: small-molecule microarray binders of probe aShh, primary screen, biochemical, biotinylated probe, 635/667 nm fluorescence (AID 1114).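 Also: probe is biotin-labelled aShh protein from a stem cell growth factor screen; measures binding of labelled protein to compounds printed on the slide; score merges feature fluorescence at 667 nm with signal-to-noise.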 The settings on record: higher = more signal.
A short description of test [8]: small-molecule microarray binders of probe aNog, primary screen, biochemical, biotinylated probe, 635/667 nm fluorescence (AID 1115).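 Also: probe is biotinylated aNog protein used at 0.15 µg/mL for 1 h at 4 C; z-score combines 667 nm fluorescence of each spot with its signal to noise.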 Conditions: higher = more signal.
Test [9] addresses Torsin-1A-interacting protein 1 (Homo sapiens) (UniProt Q5JTV8). Description: LAP1 binders from COS7 cell lysate, primary screen, small-molecule microarray, 635/667 nm fluorescence (AID 1116). Conditions: COS7-hLAP1 lysate binding, 635 nm fluorescence, higher = more signal.
Test [10] has as its target Alpha-bungarotoxin (Bungarus multicinctus) (UniProt P60615). Description: alpha-bungarotoxin binders on microarray, profiling panel, artefact control for SMM control protein annotation, biochemical, small-molecule microarray, Alexa647 label, 635/667 nm fluorescence (AID 1117). Conditions: alpha-BTX-A647 binding fluorescence, higher = more signal.

Chain of Left-right determination factor 2 (Homo sapiens) (O00292 whole entry, looked up): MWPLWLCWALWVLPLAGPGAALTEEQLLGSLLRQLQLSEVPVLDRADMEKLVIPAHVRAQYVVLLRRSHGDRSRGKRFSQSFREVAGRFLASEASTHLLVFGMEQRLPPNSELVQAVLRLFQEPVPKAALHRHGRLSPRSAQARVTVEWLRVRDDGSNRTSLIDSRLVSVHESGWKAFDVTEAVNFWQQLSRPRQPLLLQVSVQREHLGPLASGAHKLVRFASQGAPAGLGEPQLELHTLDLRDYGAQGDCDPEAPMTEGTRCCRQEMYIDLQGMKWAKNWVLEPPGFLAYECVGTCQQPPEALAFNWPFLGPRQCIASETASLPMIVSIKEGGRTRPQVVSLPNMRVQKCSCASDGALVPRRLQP
Chain of Torsin-1A-interacting protein 1 (Homo sapiens) (Q5JTV8 whole entry, looked up): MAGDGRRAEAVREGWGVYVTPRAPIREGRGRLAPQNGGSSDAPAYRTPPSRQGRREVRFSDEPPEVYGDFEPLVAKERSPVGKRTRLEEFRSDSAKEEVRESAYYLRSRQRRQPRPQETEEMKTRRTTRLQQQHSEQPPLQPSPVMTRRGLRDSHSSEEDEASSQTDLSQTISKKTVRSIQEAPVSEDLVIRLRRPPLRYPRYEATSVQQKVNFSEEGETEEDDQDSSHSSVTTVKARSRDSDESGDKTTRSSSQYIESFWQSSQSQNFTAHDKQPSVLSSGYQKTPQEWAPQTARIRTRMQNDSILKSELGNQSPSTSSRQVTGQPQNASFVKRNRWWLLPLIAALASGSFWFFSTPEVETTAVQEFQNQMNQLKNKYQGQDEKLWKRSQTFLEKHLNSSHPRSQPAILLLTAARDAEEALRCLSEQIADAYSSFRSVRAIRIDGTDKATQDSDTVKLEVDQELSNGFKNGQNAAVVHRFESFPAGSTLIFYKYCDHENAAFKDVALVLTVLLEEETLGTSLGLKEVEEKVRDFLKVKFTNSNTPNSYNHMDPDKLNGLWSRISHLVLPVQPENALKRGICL
Chain of Alpha-bungarotoxin (Bungarus multicinctus) (P60615 whole entry, looked up): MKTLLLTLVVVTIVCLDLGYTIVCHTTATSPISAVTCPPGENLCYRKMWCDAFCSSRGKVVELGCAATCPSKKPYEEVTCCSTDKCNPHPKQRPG

With `CC(C)(C)OC(=O)CC[C@@]1(C(=O)NCCN2CCOCC2)N=C(c2ccc(OCCCO)cc2)O[C@@H]1c1ccccc1CN=[N+]=[N-]`, the composite z-score in test [1] is 1.02; in test [3] it was -0.345; in [4], 1.98; in [5], -0.0256; in test [6], 0.0219; in [7], -0.324. The composite z-score is -0.481 in test [8], 0.462 in test [9] and 0.519 in [10]. This compound had a z-score in test [2] of -0.0116.
`CC(C)=CCCC=C(C)C(O)C1C=CC2C(=O)N(c3ccccc3)C(=O)C2N1Nc1ccc(C#N)cc1` (stereo not given): the composite z-score was 1.4 in [1]; -0.111 in [3]; 1.46 in test [4]; -0.175 in test [5]; -0.0459 in [6]; -0.0769 in test [7]. The composite z-score in test [8] is -0.468; in [9], 0.217; in test [10], 0.82. The same compound registered a z-score in test [2] of -1.96.
Take `CC=CC(O)C1C=CC2C(=O)NC(=O)C2N1Nc1ccc(Cl)cc1Cl` (stereo not given): the composite z-score is 0.342 in [1]; 0.483 in test [3]; 0.498 in test [4]; 0.0224 in test [5]; -0.0194 in test [6]; 0.199 in test [7]. Also, the composite z-score was found to be 0.353 in test [8], 0.685 in test [9] and 0.64 in [10]. The z-score in test [2] was -0.0813.
Regarding `COC(=O)[C@@]1(Cc2ccc(F)cc2)[C@H]2c3cc(C(=O)N4CCCC4)n(CCc4ccccn4)c3C[C@H]2CN1C(=O)c1ccccc1`, the composite z-score was 0.724 in [1]; -0.27 in test [3]; 1.16 in test [4]; 0.42 in [5]; 0.136 in [6]; 0.887 in test [7]. The composite z-score in test [8] was 1.53; in test [9] it was 0.294; in test [10], 0.0045. In test [2], this compound showed a z-score of -0.74.
`CC(C)C(O)C1C=CC2C(=O)NC(=O)C2N1Nc1ccccn1` (stereo not given): the composite z-score in test [1] was 0.927; in [3] it was 0.108; in test [4] it was 0.0802; in test [5], -0.187; in test [6] it was 0.009; in test [7], -0.0793. In addition, the composite z-score came to 0.116 in [8], 0.325 in test [9] and 0.631 in test [10]. This compound gave a z-score in test [2] of -0.43.
As for `O=C1N(Cc2ccccc2)c2ccccc2C[C@@]12COC(c1ccc(OCCCO)cc1)=N2`, the composite z-score in test [1] is 1.24; in test [3] it was -0.56; in [4] it was 0.993; in test [5], 0.749; in test [6] it was 0.02; in test [7], 0.0018. For the same compound, the figures for the composite z-score in [8], in [9] and in [10] were 1.39, 1.58 and 0.802, respectively. This compound also came in with a z-score in test [2] of -1.08.
Consider `COC(=O)[C@@]1(Cc2ccc(F)cc2)[C@H]2c3cc(C(=O)N(C)C)n(CCc4ccc(O)c(O)c4)c3C[C@H]2CN1C(=O)c1ccccc1`, for which the composite z-score is 0.148 in test [1]; -0.0362 in [3]; 0.584 in test [4]; 0.813 in [5]; 0.183 in [6]; -0.214 in test [7]. Also, the composite z-score in test [8] amounted to 0.2; in [9] it was 1.18; in test [10], 0.0055. The z-score in [2] was -1.78.
For `COC(=O)[C@@]1(Cc2ccccc2)N=C(c2ccc(OCCCO)cc2)O[C@H]1c1ccccc1CN=[N+]=[N-]`, the composite z-score in test [1] was 1.36; in test [3], 0.024; in [4], -0.0422; in test [5], -0.193; in [6] it was -0.0792; in test [7], -0.153. Besides, the results for the composite z-score in [8], in [9] and in test [10] were -0.593, 0.757 and 0.537, respectively. This compound showed a z-score in test [2] of -3.42.
On to `CC1CC/C=C\[C@H]2OC34C=CCN(c5ccc6ccccc6c5)C(=O)[C@H]3N(C(C)CO)C(=O)[C@@H]4C2C(=O)O1` (stereo not given in full), for which the composite z-score in [1] was -1.11; in test [3] it was -0.82; in test [4] it was -0.69; in test [5] it was -0.607; in test [6] it was -0.146; in test [7], -0.291. For the same compound, the figures for the composite z-score in test [8], in test [9] and in test [10] were -0.21, -0.26 and -0.758, respectively. The same compound yielded a z-score in test [2] of -0.942.
As to `C=C(/C(=C/C[C@@H](OC(C)=O)c1cccc(OCCO)c1)c1cnc2ccccc2c1)C(C)C`, the composite z-score in test [1] is 0.858; in test [3] it was 0.54; in test [4], -0.24; in test [5], -0.51; in [6], -0.0045; in [7], -0.0709. Besides, the composite z-score in test [8] was -0.326; in test [9] it was 1.02; in [10] it was 1.3. For the same compound, the z-score in [2] is -1.96.
`CCOC(=O)C1=CC[C@@H](c2ccc(OC)cc2)N(S(=O)(=O)c2ccc(C)cc2)[C@H]1CC`: the composite z-score in test [1] is 1.18; in [3], 0.349; in test [4], 1.84; in test [5] it was 0.436; in [6] it was 0.0438; in [7] it was -0.221. Further, the composite z-score in [8] came out at 1.48; in [9], 0.482; in test [10] it was 1. In [2], this compound came in with a z-score of -2.44.
Take `CCN(CC)c1ccc(N2CC=CC34O[C@@H]5C=CCCOC(=O)C5[C@H]3C(=O)N(C(C)CO)[C@@H]4C2=O)cc1` (stereo not given in full): the composite z-score in [1] was 0.274; in test [3], -0.331; in test [4] it was -0.521; in test [5], -1.08; in [6], -0.0758; in test [7] it was 0.194. In addition, the composite z-score was 0.156 in test [8], 0.391 in [9] and -0.973 in test [10]. Moreover, the z-score in test [2] was -1.19.
On to `CN(C)CCCNC(=O)[C@@H]1c2ccccc2C(=O)N(Cc2ccccc2C(F)(F)F)[C@H]1c1ccc(CO)cc1`, for which the composite z-score was -0.242 in [1]; -1.42 in [3]; -0.206 in [4]; -0.263 in test [5]; -0.1 in test [6]; -0.138 in test [7]. The values for the composite z-score in test [8], in [9] and in test [10] were -0.163, 0.689 and 0.542, respectively. In test [2], this compound displayed a z-score of -1.68.
Take `COC(=O)[C@H](Cc1ccccc1)N1CC2=CCCC=C[C@@H]2[C@H]1[C@H](O)Cc1ccccc1`: the composite z-score in test [1] was 0.216; in test [3], -0.149; in [4], 1.09; in test [5], -0.749; in test [6], -0.0977; in [7], 0.427. Further, the composite z-score in [8] worked out at 1.79; in [9], 0.545; in [10] it was 0.831. Further, in [2], the z-score was -1.74.
On to `CN1C(=O)[C@@H]2[C@@H](CC(COc3ccccc3)=C3[C@@H](CCc4ccccc4)OB(O)C[C@@H]32)C1=O`, for which the composite z-score was -0.0599 in [1]; -0.194 in test [3]; 0.0212 in test [4]; 0.662 in test [5]; -0.156 in test [6]; 0.691 in [7]. Moreover, the composite z-score is -0.0172 in test [8], 0.0197 in test [9] and 1.4 in [10]. Besides, the z-score in test [2] was -0.595.
As to `COc1ccc(C(O)C2C=CC3C(=O)N(C)C(=O)C3N2N(c2ccccc2)c2ccccc2)cc1` (stereo not given), the composite z-score is -1.14 in test [1]; -0.302 in [3]; 0.531 in test [4]; 0.625 in test [5]; 0.0102 in [6]; -0.0843 in test [7]. In addition, the values for the composite z-score in test [8], in test [9] and in [10] were 0.83, 0.74 and 0.844, respectively. The compound further had a z-score in [2] of -0.336.
